Inconclusive results are not listed. The source made the active and inactive calls. Unless noted, calls follow the shape of the dose curve; as a rule, active = well fitted inhibition curve with a large enough effect; inconclusive = small, poorly fitted or top-dose-only effect; inactive = flat fitted curve, though single readings scatter.
Target: T1, Tyrosine-protein phosphatase non-receptor type substrate 1 (Homo sapiens) + Leukocyte surface antigen CD47 (Homo sapiens) (UniProt P78324+Q08722)
Test: CD47-SIRPalpha protein protein interaction - LANCE assay qHTS validation (AID 1347057; active = well fitted curve in the direction sought with a large enough effect in the signal ratio, with a control signal flat, not every such curve was filed as active; the % refers to the signal ratio; also: 0% is about no effect)
Settings: Recombinant CD47-His / biotin-SIRPalpha, TR-FRET ratio; series mostly up to 38.3 µM; activity change, negative = inhibition: at the top concentration
Procedure, shortened: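 First, His-tagged CD47 and Eu-labelled anti-His antibody met the compound for 30 min; next, site-specifically biotinylated SIRPalpha was added for 30 min; finally streptavidin-APC was added before reading the TR-FRET ratio.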

T1 sequence (P78324 whole entry, looked up): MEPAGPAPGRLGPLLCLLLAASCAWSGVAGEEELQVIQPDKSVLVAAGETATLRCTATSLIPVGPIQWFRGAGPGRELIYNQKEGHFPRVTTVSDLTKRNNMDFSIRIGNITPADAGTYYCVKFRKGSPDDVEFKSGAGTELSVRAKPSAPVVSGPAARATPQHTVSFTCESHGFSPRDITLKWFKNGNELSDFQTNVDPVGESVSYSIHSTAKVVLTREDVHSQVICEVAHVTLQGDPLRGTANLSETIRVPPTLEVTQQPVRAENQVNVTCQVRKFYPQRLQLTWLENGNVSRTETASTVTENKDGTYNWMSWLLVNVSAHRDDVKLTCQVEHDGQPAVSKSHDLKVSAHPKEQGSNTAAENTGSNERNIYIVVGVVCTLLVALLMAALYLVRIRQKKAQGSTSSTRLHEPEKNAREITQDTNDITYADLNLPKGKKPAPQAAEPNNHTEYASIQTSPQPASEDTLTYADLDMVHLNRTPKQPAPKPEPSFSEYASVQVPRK
T1 sequence (Q08722 whole entry, looked up): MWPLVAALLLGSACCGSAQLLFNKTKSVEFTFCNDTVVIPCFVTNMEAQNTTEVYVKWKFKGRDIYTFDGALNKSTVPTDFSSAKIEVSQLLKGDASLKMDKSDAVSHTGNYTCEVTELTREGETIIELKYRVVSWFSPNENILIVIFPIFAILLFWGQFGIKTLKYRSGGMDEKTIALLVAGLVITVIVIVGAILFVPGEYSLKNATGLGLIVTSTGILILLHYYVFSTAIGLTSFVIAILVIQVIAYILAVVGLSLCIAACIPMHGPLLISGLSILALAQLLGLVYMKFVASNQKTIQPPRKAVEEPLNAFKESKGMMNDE

SMILES | activity change, negative = inhibition
CSc1nc(N)c2ncn([C@@H]3O[C@H](COP(=O)(O)OP(=O)(O)O)C(O)[C@H]3O)c2n1 (some centres not stated) | -0.308% (inactive)
NCCS(=O)O | 2.25% (inactive)
OC[C@H]1O[C@H](n2cnc3c(N[C@H]4CCC[C@@H]4O)ncnc32)[C@H](O)[C@@H]1O | 0.984% (inactive)
CCN1C(=O)C=CC1=O | 0.646% (inactive)
COc1ccc2c(c1)c(CC(=O)O)c(C)n2C(=O)c1ccccc1 | 1.1% (inactive)
c1ccc(C2CN3CCSC3=N2)cc1 (configuration not stated) | -0.044% (inactive)
Cn1c(=O)[nH]c2ncn(C)c2c1=O | 0.791% (inactive)
O=S(=O)(c1cccc2c(Cl)cccc12)N1CCCNCC1 | -0.852% (inactive)
C=C1C(=O)O[C@@H]2[C@H]3O[C@]3(C)CCC=C(C)CC[C@@H]12 | 0.22% (inactive)
Nc1ccc(-c2ccc3ccccc3n2)cc1 | 2% (inactive)
CCCCCCCCCCCCCCSCC(=O)O | 1.53% (inactive)
N#Cc1cc([N+](=O)[O-])c2sc(C(N)=O)[n+]([O-])c2c1 | 1.24% (inactive)
C[C@@H](NCCc1ccc(O)cc1)[C@@H](O)c1ccc(O)cc1 | 3.11% (inactive)
Cn1c(=O)c2[nH]c(C3CCCC3)nc2n(C)c1=O | -1.54% (inactive)
COC(=O)C(C)(N)Cc1ccc(O)cc1 (configuration not stated) | -2.35% (inactive)
O=c1ccc2c(OCCCCc3ccccc3)c3ccoc3cc2o1 | 0.643% (inactive)
CCCCOC(=O)NS(=O)(=O)c1sc(CC(C)C)cc1-c1ccc(Cn2c(CC)nc3c(C)cc(C)nc32)cc1 | -0.583% (inactive)

SMILES | activity change, negative = inhibition
Fc1ccc(CN(C2=NCCN2)c2c(Cl)cccc2Cl)cc1 | 2.02% (inactive)
CC(=O)NCCc1c[nH]c2ccc(O)cc12 | 2.52% (inactive)
COc1ccc(NC(=O)c2ccc(-c3ccc(-c4noc(C)n4)cc3C)cc2)cc1N1CCN(C)CC1 | 0.659% (inactive)
NC1CONC1=O (configuration not stated) | 0.0391% (inactive)
N=C(N)SCCN | 1.27% (inactive)
NCCCCN=C(N)N | 1.4% (inactive)
C=CCN1CCc2c(cc(O)c(O)c2Cl)C(c2ccccc2)C1 (configuration not stated) | 0.659% (inactive)
O=C(O)C1CCCNC1 (configuration not stated) | 2.4% (inactive)
c1ccc(C(NCc2cccnc2)(c2ccccc2)c2ccccc2)cc1 | -1.42% (inactive)
C#CCn1c(=O)c2c(ncn2C)n(C)c1=O | 0.791% (inactive)
COc1ccc(C(=O)NCc2cccnc2)cc1C(=O)NCc1cccnc1 | 1.58% (inactive)
CC(C)(CO)Cc1cc(C(C)(C)C)c(O)c(C(C)(C)C)c1 | 0.0879% (inactive)
COc1cc(/C=C(\C#N)C(=O)c2ccc(O)c(O)c2)cc(I)c1O | -4.31% (inactive)
CCCCCCCCCCCCCCCCCCOC[C@H](COP(=O)([O-])OCC[N+](C)(C)C)OC | 0.0609% (inactive)
COc1cc(CC(=O)O)ccc1O | -0.0879% (inactive)
Oc1ccc(/C=C/c2ccc(/C=C/c3ccc(O)cc3)c(Br)c2)cc1 | 1.45% (inactive)
N[C@@H](CCC(=O)N[C@H](CSN=O)C(=O)NCC(=O)O)C(=O)O | 2.4% (inactive)

Target: T1, Tyrosine-protein phosphatase non-receptor type substrate 1 (Homo sapiens) + Leukocyte surface antigen CD47 (Homo sapiens)
Test: CD47-SIRPalpha protein protein interaction - HTRF assay qHTS validation (AID 1347058; active = well fitted curve in the direction sought with a large enough effect in the signal ratio, not every such curve was filed as active; the % refers to the signal ratio;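 also: recombinant soluble extracellular CD47 with His tag and biotinylated SIRPalpha domains; 0% is about no effect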)
Settings: TR-FRET HTRF CD47-His / biotin-SIRPalpha binding, ratio 665/615; series mostly up to 38.3 µM; activity change, negative = inhibition: at the top concentration
Procedure, shortened: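 TR-FRET read (Ch1/Ch2 ratio) of soluble extracellular CD47 and Avi-biotinylated SIRPalpha domains in PBS pH 7.4 with 0.05% IGEPAL; 7-point compound titration. Sequential 30 min room-temperature steps; non-biotinylated SIRPalpha as control inhibitor.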

SMILES | activity change, negative = inhibition
CSc1nc(N)c2ncn([C@@H]3O[C@H](COP(=O)(O)OP(=O)(O)O)C(O)[C@H]3O)c2n1 (some centres not stated) | 8.87% (inactive)
NCCS(=O)O | -0.696% (inactive)
OC[C@H]1O[C@H](n2cnc3c(N[C@H]4CCC[C@@H]4O)ncnc32)[C@H](O)[C@@H]1O | -4.27% (inactive)
CCN1C(=O)C=CC1=O | 0.449% (inactive)
COc1ccc2c(c1)c(CC(=O)O)c(C)n2C(=O)c1ccccc1 | -1.14% (inactive)
c1ccc(C2CN3CCSC3=N2)cc1 (configuration not stated) | -3.13% (inactive)
Cn1c(=O)[nH]c2ncn(C)c2c1=O | 1.48% (inactive)
C=C1C(=O)O[C@@H]2[C@H]3O[C@]3(C)CCC=C(C)CC[C@@H]12 | -0.301% (inactive)
Cc1cccc(C)c1OCC(N)C(C)C (configuration not stated) | -4.9% (inactive)
CCCCCCCCCCCCCCSCC(=O)O | -4.93% (inactive)
C[C@@H](NCCc1ccc(O)cc1)[C@@H](O)c1ccc(O)cc1 | 5.02% (inactive)
Cn1c(=O)c2[nH]c(C3CCCC3)nc2n(C)c1=O | -1.03% (inactive)
COC(=O)C(C)(N)Cc1ccc(O)cc1 (configuration not stated) | 0.136% (inactive)
O=c1ccc2c(OCCCCc3ccccc3)c3ccoc3cc2o1 | -2.24% (inactive)
CCCCOC(=O)NS(=O)(=O)c1sc(CC(C)C)cc1-c1ccc(Cn2c(CC)nc3c(C)cc(C)nc32)cc1 | -4.88% (inactive)
Fc1ccc(CN(C2=NCCN2)c2c(Cl)cccc2Cl)cc1 | -2.75% (inactive)
COc1ccc(NC(=O)c2ccc(-c3ccc(-c4noc(C)n4)cc3C)cc2)cc1N1CCN(C)CC1 | -5.05% (inactive)
CC(C)NC[C@H](O)COc1cccc2ccccc12 | 0.665% (inactive)
NC1CONC1=O (configuration not stated) | 1.38% (inactive)
N=C(N)SCCN | -1.67% (inactive)
NCCCCN=C(N)N | -4.3% (inactive)
C=CCN1CCc2c(cc(O)c(O)c2Cl)C(c2ccccc2)C1 (configuration not stated) | 4% (inactive)
O=C(O)C1CCCNC1 (configuration not stated) | -0.277% (inactive)
C#CCn1c(=O)c2c(ncn2C)n(C)c1=O | 1.32% (inactive)
COc1ccc(C(=O)NCc2cccnc2)cc1C(=O)NCc1cccnc1 | -1.4% (inactive)
CCCCCCCCCCCCCCCCCCOC[C@H](COP(=O)([O-])OCC[N+](C)(C)C)OC | -4.27% (inactive)
COc1cc(CC(=O)O)ccc1O | 0.512% (inactive)
N[C@@H](CCC(=O)N[C@H](CSN=O)C(=O)NCC(=O)O)C(=O)O | 1.79% (inactive)

Target: T1, Tyrosine-protein phosphatase non-receptor type substrate 1 (Homo sapiens) + Leukocyte surface antigen CD47 (Homo sapiens)
Test: CD47-SIRPalpha protein protein interaction - Alpha assay qHTS validation (AID 1347059);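 also: bead proximity luminescence from CD47 binding SIRPalpha after compound preincubation with SIRPalpha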; also: potency is read from the fitted curve at half-maximal effect; as to activity change, negative = inhibition: % is scaled to controls: 0 for no effect and ±100 for the full control effect
Settings: AlphaScreen CD47-His/biotin-SIRPalpha binding, LOPAC; series mostly up to 38.3 µM; activity change, negative = inhibition: at the top concentration
Procedure, shortened: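 Binding is measured by AlphaScreen proximity: Ni-NTA acceptor beads capture His-CD47, streptavidin donor beads capture biotin-SIRPalpha. Each of three additions (SIRPalpha with compound, CD47, beads) incubates 30 min at room temperature protected from light.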

SMILES | activity change, negative = inhibition | Potency
CSc1nc(N)c2ncn([C@@H]3O[C@H](COP(=O)(O)OP(=O)(O)O)C(O)[C@H]3O)c2n1 (some centres not stated) | 0.599% (inactive) | 
NCCS(=O)O | 1.98% (inactive) | 
OC[C@H]1O[C@H](n2cnc3c(N[C@H]4CCC[C@@H]4O)ncnc32)[C@H](O)[C@@H]1O | 0.633% (inactive) | 
CCN1C(=O)C=CC1=O | 0.286% (inactive) | 
COc1ccc2c(c1)c(CC(=O)O)c(C)n2C(=O)c1ccccc1 | 1.61% (inactive) | 
c1ccc(C2CN3CCSC3=N2)cc1 (configuration not stated) | 2.75% (inactive) | 
Cn1c(=O)[nH]c2ncn(C)c2c1=O | -3.19% (inactive) | 
O=S(=O)(c1cccc2c(Cl)cccc12)N1CCCNCC1 | 3.94% (inactive) | 
C=C1C(=O)O[C@@H]2[C@H]3O[C@]3(C)CCC=C(C)CC[C@@H]12 | -4.13% (inactive) | 
CC[n+]1c(/C=C/C=C2/N(C)c3ccccc3C2(C)C)sc2ccccc21 |  | 7.36 µM (active)
Nc1ccc(-c2ccc3ccccc3n2)cc1 | 13% (inactive) | 
Cc1cccc(C)c1OCC(N)C(C)C (configuration not stated) | 2.22% (inactive) | 
CCCCCCCCCCCCCCSCC(=O)O | 2.45% (inactive) | 
N#Cc1cc([N+](=O)[O-])c2sc(C(N)=O)[n+]([O-])c2c1 | -15.8% (inactive) | 
Cn1c(=O)c2[nH]c(C3CCCC3)nc2n(C)c1=O | -4.81% (inactive) | 
COC(=O)C(C)(N)Cc1ccc(O)cc1 (configuration not stated) | -0.712% (inactive) | 
O=c1ccc2c(OCCCCc3ccccc3)c3ccoc3cc2o1 | 22.8% (inactive) | 
CCCCOC(=O)NS(=O)(=O)c1sc(CC(C)C)cc1-c1ccc(Cn2c(CC)nc3c(C)cc(C)nc32)cc1 | -12.7% (inactive) | 
CC(=O)NCCc1c[nH]c2ccc(O)cc12 | 2.19% (inactive) | 
CC(C)NC[C@H](O)COc1cccc2ccccc12 | -2.51% (inactive) | 
NC1CONC1=O (configuration not stated) | 3.08% (inactive) | 
C=CCN1CCc2c(cc(O)c(O)c2Cl)C(c2ccccc2)C1 (configuration not stated) | -19.6% (inactive) | 
O=C(O)C1CCCNC1 (configuration not stated) | -2.1% (inactive) | 
c1ccc(C(NCc2cccnc2)(c2ccccc2)c2ccccc2)cc1 | -19.6% (inactive) | 
COc1ccc(C(=O)NCc2cccnc2)cc1C(=O)NCc1cccnc1 | 0.626% (inactive) | 
CC(C)(CO)Cc1cc(C(C)(C)C)c(O)c(C(C)(C)C)c1 | -0.347% (inactive) | 
COc1cc(/C=C(\C#N)C(=O)c2ccc(O)c(O)c2)cc(I)c1O | -29% (inactive) | 
CCCCCCCCCCCCCCCCCCOC[C@H](COP(=O)([O-])OCC[N+](C)(C)C)OC | 16.8% (inactive) | 
COc1cc(CC(=O)O)ccc1O | -0.709% (inactive) | 
N[C@@H](CCC(=O)N[C@H](CSN=O)C(=O)NCC(=O)O)C(=O)O | 1.07% (inactive) | 

From PubChem BioAssay (NCATS)
